Each structure is given as a SMILES string. Compounds without any hit were thinned out: in the full panel of roughly 83,000, 20% have a hit.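 Step 1: grow cells in 96-well plates. Step 2: add test compound at a single concentration. Step 3: incubate 48 h. Step 4: record percent growth.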 Unmarked numbers belong to inactive results. The source made the active and inactive calls. The calls were made as follows: active = growth percent below 10; inactive = the rest.

From PubChem BioAssay (NCI) come the findings set out here.

Common to all, as to assay: NCI-60 one-dose screen, 48 h (100 = growth as untreated, 0 = no growth, -100 = all killed)
Holding throughout (conditions): 10 µM unless noted

The test system of experiment [1] is HCT-15 colon.
Experiment [2] relates to SNB-75 CNS.
Experiment [3] has as its system SNB-19 CNS.
Experiment [4] has as its system U251 CNS.
Experiment [5] has as its system PC-3 prostate.
The test system of experiment [6] is SK-MEL-5 melanoma.
Experiment [7] deals with UACC-62 melanoma.
In experiment [8] the test system is LOX IMVI melanoma.
Experiment [9] concerns SK-MEL-28 melanoma.

In the case of `CNc1nc(C)c(-c2nc(Nc3cccc(S(N)(=O)=O)c3)ncc2F)s1`, the growth in experiment [1] was 1.76% (active); in [2], -19.2% (active); in [3] it was 7.87% (active); in experiment [4], 4.31% (active); in [5] it was 11.7%; in experiment [6], -23.3% (active). The growth was -48.6% (active) in experiment [7], 0.394% (active) in experiment [8] and -38% (active) in [9].

For the compound `O=C1c2c[n+](Cc3ccccc3)ccc2-c2nc3ccccc3c3ccnc1c23`, the growth in [1] was 18.6%; in [2] it was -80.7% (active); in experiment [3], -72.2% (active); in [4] it was -77% (active); in experiment [5], -7.15% (active); in [6] it was -93.9% (active). Moreover, the values for the growth in experiment [7], in experiment [8] and in [9] were -58.5% (active), -37.1% (active) and -34.3% (active), respectively.

As for `COc1cnc2c(c1)C(=O)c1c-2n(CCCN2CCNCC2)c(=O)c2cc([N+](=O)[O-])ccc12`, the growth was -80.7% (active) in experiment [1]; 2.92% (active) in experiment [2]; -40.7% (active) in experiment [3]; -93.3% (active) in experiment [4]; -82.3% (active) in experiment [5]; -7.99% (active) in experiment [6]. Further, the growth in experiment [7] is -82% (active); in [8], -86.5% (active); in experiment [9], -76.6% (active).

For `O=C1Nc2ccccc2/C1=C/C(=N/c1nnc(-c2ccc(Cl)cc2)s1)c1ccccc1`, the growth in experiment [1] was 3.35% (active); in experiment [2] it was 76.4%; in [3], 100%; in experiment [5] it was 75.7%; in experiment [6] it was 78.3%; in experiment [7], 51.7%. The growth in experiment [8] was -79.3% (active); in experiment [9], 61.2%.

With `COc1ccc(S(=O)(=O)NCCCNc2nccc(-c3c(-c4cccc(N)c4)nc4sccn34)n2)cc1`, the growth in [1] is 89.2%; in experiment [3] it was 110%; in experiment [4] it was 106%; in experiment [5], 81.4%; in experiment [6] it was 81.3%; in experiment [7], 53%. The growth in [8] was 96.4%; in [9], 93.1%.

Take `C#Cc1nc2ccccc2c(=O)[nH]1`: the growth in experiment [1] was -47% (active); in experiment [2], -56.1% (active); in experiment [3] it was 69.2%; in [5], -38.2% (active); in [6] it was -34.6% (active); in experiment [7], -77.2% (active). The growth in [8] was -69.4% (active); in [9] it was -64.8% (active).

Regarding `C[C@@H]1CC[C@@H]2[C@@H]1[C@H](OC(=O)/C=C/c1ccccc1)[C@]1(c3ccccc3)C[C@@H](OC(=O)CO)[C@@]2(C)O1`, the growth in experiment [1] was 97.7%; in experiment [2], 90.2%; in [3], 96%; in experiment [5] it was 80.5%; in experiment [6], 94.8%; in [7], 75.4%. For the same compound, the growth in experiment [8] is 97.8%; in [9], 101%.

On to `CCOC(=O)N1CCN(c2nc(Nc3cc(C)[nH]n3)c3ccccc3n2)CC1`, for which the growth in experiment [1] is 40.4%; in experiment [2] it was -21.2% (active); in [3] it was 89.2%; in experiment [5], 57.2%; in experiment [6], 57.9%; in experiment [7], 66.8%. Also, the growth in [8] is 24%; in experiment [9], 59.6%.

As for `O=C1Nc2ccc(Br)cc2C12CC(c1ccccc1)=NN2` (stereo unspecified), the growth in experiment [1] is 32.7%; in experiment [2], 28.1%; in experiment [3], 69.1%; in experiment [5] it was 29.4%; in experiment [6], 23.9%; in [7], 48.2%. The figures for the growth in [8] and in [9] were 51.9% and 56.2%, respectively.

Consider `NC(=S)N/N=C/c1ccc(OCc2ccccc2)cc1`, for which the growth was 47.8% in experiment [1]; 67.8% in experiment [2]; 73.1% in experiment [3]; 71.8% in [4]; 64.2% in experiment [5]; 86.4% in experiment [6]. The growth was 61.8% in experiment [7], 82.1% in experiment [8] and 80% in experiment [9].

As for `COCCCN=C(N)c1ccc(NC(=O)c2ccc(C(=O)Nc3ccc(C(N)=NCCCOC)cc3)cc2)cc1`, the growth is 118% in experiment [1]; 86.4% in [2]; 99.1% in experiment [4]; 125% in experiment [5]; 78.3% in experiment [6]; 91% in [7]. Further, the growth in [8] was 120%; in experiment [9], 226%.

Consider `COc1ccc(C(=O)c2sc3nc4c(c(C(F)(F)F)c3c2N)CN(C(C)=O)CC4)cc1OC`, for which the growth in experiment [1] is 84.7%; in [2] it was 74.6%; in experiment [3], 95.8%; in [4] it was 78.3%; in experiment [6], 77.6%; in experiment [7] it was 83.6%. Besides, the growth in [8] is 78.4%; in experiment [9] it was 93.4%.

Regarding `CC(C)[C@@H]1CC[C@]2(C(=O)NCCCCN=C(N)N)CC[C@]3(C)[C@H](CC[C@@H]4[C@@]5(C)CCC(=O)C(C)(C)[C@@H]5CC[C@]43C)[C@@H]12`, the growth in [1] is 96.4%; in [3] it was 41.9%; in experiment [4] it was 30.8%; in [5], 46.6%; in experiment [6], 20.4%; in experiment [7], 48.2%. The growth is 69.9% in experiment [8] and 15.6% in [9].

Regarding `C=C1CCC2C3(C)COC(C)(C)OC3CCC2(C)C1C/C=C1/C(=O)OCC1OC(C)=O` (stereo unspecified), the growth is 33.8% in experiment [1]; 58% in experiment [2]; 110% in experiment [3]; 36.7% in experiment [4]; 56.4% in [5]; 56.9% in experiment [6]. The growth in experiment [7] was 41.9%; in experiment [8] it was 8.63% (active); in experiment [9], 69.6%.

On to `C[C@]12C[C@@H](c3ccoc3)OC(=O)[C@@H]1CC[C@]1(C)[C@@H]2CC[C@@H](O)[C@]1(C)O`, for which the growth was 85.4% in [1]; 62.3% in experiment [2]; 76.5% in [3]; 66.5% in experiment [4]; 60.5% in experiment [5]; 76.2% in experiment [6]. Further, the growth was 76.1% in experiment [7], 70.5% in [8] and 94.1% in experiment [9].
